Experimental findings from the antibiotic and cytotoxicity screens of Wong et al. (2023) are described below.

In all, about 39,000 compounds went through this assay and about 1,500 (3.8%) were called active. This excerpt belongs to a sample that is enriched for actives.

This assay has as its system HSkMC (human skeletal muscle cells). Description: cytotoxicity call (relative viability < 0.9). The note with it: 10 µM.
`COC[C@H]1CNN1C(=O)Nc1c(C)noc1C`: the cytotoxicity call was “inactive”.

As to `C[C@@H]1CCCCO[C@@H](CN(C)CC2CCCCC2)[C@@H](C)CN([C@H](C)CO)C(=O)c2cc(NC(=O)Nc3ccccc3)ccc2O1`, the cytotoxicity call is “inactive”.

As to `Cc1ccc(S(=O)(=O)N(C)C[C@H]2Oc3ccc(NC(=O)Nc4ccc(C(F)(F)F)cc4)cc3CC(=O)N([C@H](C)CO)C[C@H]2C)cc1`, the cytotoxicity call is “active”.

For the compound `O=C(C[C@@H]1CC[C@@H]2[C@H](COC[C@@H](O)CN2S(=O)(=O)c2ccccc2)O1)N[C@H]1CCN(Cc2ccccc2)C1`, the cytotoxicity call is “inactive”.

On to `Cc1ccc(S(=O)(=O)N[C@H]2CC[C@@H](CC(=O)N3CCC(Cc4ccccc4)CC3)O[C@@H]2CO)cc1`, for which the cytotoxicity call is “inactive”.

For `C[C@H]1CN([C@@H](C)CO)C(=O)c2cc(NC(=O)Cc3ccccc3)ccc2O[C@@H]1CN(C)C(=O)Nc1cccc2ccccc12`, the cytotoxicity call is “inactive”.

On to `C[C@H]1CN([C@@H](C)CO)C(=O)c2cccc(NC(=O)Nc3ccc(C(F)(F)F)cc3)c2O[C@H]1CN(C)C(=O)Nc1ccc(F)cc1`, for which the cytotoxicity call is “inactive”.

Take `CC(C)C(N)C(=O)O` (stereo not given): the cytotoxicity call was “inactive”.

`C#CC1(O)CCC2C3CCC4=CCCCC4C3C(=C)CC21CC` (stereo not given): the cytotoxicity call is “inactive”.

As to `C[C@H](CO)N1C[C@H](C)[C@H](CN(C)C(=O)Nc2ccc(F)cc2)OCCCC[C@H](C)Oc2ccc(NS(=O)(=O)c3ccc(Cl)cc3)cc2C1=O`, the cytotoxicity call was “inactive”.

Turning to `CO[C@@H](CN(C)S(=O)(=O)c1cccc(Cl)c1)[C@@H](C)CN([C@@H](C)CO)S(=O)(=O)c1ccc(Cl)cc1`, the cytotoxicity call was “inactive”.

Regarding `O=C(CN1C(=O)c2cccc3cccc(c23)C1=O)N1CCN(CCN2C(=O)[C@@H]3[C@@H](C2=O)[C@@H]2C=C[C@@H]3C2)CC1`, the cytotoxicity call was “inactive”.

Take `C[C@@H]1CN([C@@H](C)CO)C(=O)c2cc(NC(=O)Cc3ccccc3)ccc2O[C@@H]1CN(C)Cc1ccc(Oc2ccccc2)cc1`: the cytotoxicity call is “active”.

For the compound `CC(C)(C(=O)O)c1ccc([C@@H](O)CCCN2CCC(C(O)(c3ccccc3)c3ccccc3)CC2)cc1`, the cytotoxicity call was “inactive”.

For `COc1ccc(CN(C)C[C@H]2Oc3c(NC(=O)Nc4ccc(C(F)(F)F)cc4)cccc3C(=O)N([C@H](C)CO)C[C@@H]2C)cc1`, the cytotoxicity call is “active”.

In the case of `C[C@@H]1CN([C@@H](C)CO)C(=O)c2cccc(NC(=O)c3nc4ccccc4s3)c2O[C@H]1CN(C)Cc1ccc(C(F)(F)F)cc1`, the cytotoxicity call was “inactive”.

Regarding `C[C@H]1CN([C@@H](C)CO)C(=O)Cc2cc(NC(=O)Nc3ccc(C(F)(F)F)cc3)ccc2O[C@H]1CN(C)C(=O)Nc1ccc(C(F)(F)F)cc1`, the cytotoxicity call is “active”.

`COc1ccc2c3c([nH]c2c1)[C@@H](CO)N(C[C@]13CN(C1)S(=O)(=O)C)C(=O)C1CCOCC1`: the cytotoxicity call is “inactive”.

`O=C(O[C@@H]1O[C@@H]2COC(=O)c3cc(Oc4c(C(=O)O)cc(O)c(O)c4O)c(O)c(O)c3-c3c(cc(O)c(O)c3O)C(=O)O[C@H]2[C@H](OC(=O)c2cc(O)c(O)c(O)c2)[C@H]1OC(=O)c1cc(O)c(O)c(O)c1)c1cc(O)c(O)c(O)c1`: the cytotoxicity call was “inactive”.

`Cc1ccc(S(=O)(=O)Nc2ccc3c(c2)C(=O)N([C@@H](C)CO)C[C@@H](C)[C@@H](CN(C)Cc2ccc(C(F)(F)F)cc2)O3)cc1`: the cytotoxicity call was “inactive”.

Turning to `C[C@@H]1CCCCO[C@@H](CN(C)C(=O)Nc2ccccc2)[C@@H](C)CN([C@@H](C)CO)C(=O)c2cc(NC(=O)Nc3cccc4ccccc34)ccc2O1`, the cytotoxicity call is “inactive”.

For the compound `O=C(C[C@H]1CC[C@H]2[C@@H](COC[C@@H](O)CN2C(=O)Nc2cccc(F)c2)O1)NCc1ccccc1Cl`, the cytotoxicity call was “inactive”.

With `COCC#Cc1ccc2c(c1)O[C@@H](CN(C)S(=O)(=O)c1ccc(F)cc1)[C@@H](C)CN([C@H](C)CO)S2(=O)=O`, the cytotoxicity call was “inactive”.

As to `Cc1ccc(S(=O)(=O)N(C)C[C@H]2Oc3c(NS(=O)(=O)c4ccccc4)cccc3C(=O)N([C@H](C)CO)C[C@@H]2C)cc1`, the cytotoxicity call was “inactive”.

Regarding `CCCCc1oc2ccc(NS(C)(=O)=O)cc2c1C(=O)c1ccc(OCCCN(CCCC)CCCC)cc1.Cl`, the cytotoxicity call is “active”.

Turning to `C=c1[nH]/c(=C\c2ccc(F)cc2)c(=O)o1`, the cytotoxicity call was “inactive”.

As to `C[C@@H]1CN([C@H](C)CO)C(=O)c2cc(NC(=O)Nc3ccccc3)ccc2O[C@@H]1CN(C)C(=O)Nc1ccc(C(F)(F)F)cc1`, the cytotoxicity call was “inactive”.

Consider `COc1cccc(C#Cc2cnc3c(c2)C(=O)N([C@H](C)CO)C[C@@H](C)[C@H](CN(C)C(=O)C2CCOCC2)O3)c1`, for which the cytotoxicity call was “inactive”.

In the case of `CC(C)NC(=O)N(C)C[C@@H]1Oc2ccc(NC(=O)Nc3ccc4c(c3)OCO4)cc2C(=O)N([C@@H](C)CO)C[C@H]1C`, the cytotoxicity call is “inactive”.

In the case of `C[C@H](CO)N1C[C@H](C)[C@@H](CN(C)C(=O)Nc2ccc(C(C)(C)C)cc2)OCc2cn(nn2)CCCC1=O`, the cytotoxicity call is “inactive”.

Consider `COc1ccc(C(=O)NCc2ccc(OCCN(C)C)cc2)cc1OC`, for which the cytotoxicity call is “inactive”.

Consider `COc1ccccc1CN(C)C[C@@H]1OCc2ccccc2-c2c(n(C)c3ccccc23)C(=O)N([C@H](C)CO)C[C@@H]1C`, for which the cytotoxicity call is “inactive”.

For `C[C@H]1CN([C@@H](C)CO)S(=O)(=O)c2ccc(-c3ccncc3)cc2O[C@@H]1CN(C)C(=O)c1cccc(F)c1`, the cytotoxicity call is “inactive”.

With `C[C@@H]1CCCCO[C@@H](CN(C)Cc2ccc(C(F)(F)F)cc2)[C@@H](C)CN([C@H](C)CO)C(=O)c2cc(NS(=O)(=O)c3ccc(Cl)cc3)ccc2O1`, the cytotoxicity call is “inactive”.

Regarding `C[C@@H]1CN([C@H](C)CO)C(=O)Cc2cc(NS(=O)(=O)c3cn(C)cn3)ccc2O[C@H]1CN(C)S(=O)(=O)c1ccc(F)cc1`, the cytotoxicity call is “inactive”.

`C[C@@H]1CCCCO[C@H](CN(C)Cc2ccccc2)[C@H](C)CN([C@@H](C)CO)C(=O)c2cc(NC(=O)Nc3cccc4ccccc34)ccc2O1`: the cytotoxicity call was “active”.

Regarding `C[C@@H]1CN([C@H](C)CO)C(=O)c2cccc(NS(=O)(=O)c3ccccc3)c2O[C@@H]1CN(C)Cc1ccc(Cl)c(Cl)c1`, the cytotoxicity call is “inactive”.

Take `COc1ccc(-c2cnc3c(c2)C(=O)N([C@H](C)CO)C[C@@H](C)[C@H](CN(C)C(=O)Cc2ccncc2)O3)cc1`: the cytotoxicity call was “inactive”.

On to `O=C([O-])c1ccccc1-c1c2cc(I)c(=O)c(I)c-2oc2c(I)c([O-])c(I)cc12.[Na+].[Na+]`, for which the cytotoxicity call was “inactive”.

Turning to `C[C@H]1CN([C@@H](C)CO)C(=O)Cc2cc(NC(=O)C3CC3)ccc2O[C@H]1CN(C)S(=O)(=O)c1cn(C)cn1`, the cytotoxicity call is “inactive”.
